Screening data deposited in PubChem by University of Kansas High Throughput Screening Laboratory.
This is a sample that favours compounds with a hit; in the whole collection about 3.6% have one here.
Pf apPOL inh: Pf-apPOL DNA polymerase inhibition. Recombinant Pf-apPOL, molecular beacon fluorescence, 1.5 h. 210,000 compounds, 0.25% hits. AID 1794808. inhibition, % at 10 µM
mHTT CaM bind: disrupts binding of mutant huntingtin to calmodulin. P42858. 190,000 compounds, 3.6% hits. inhibition, % at 15 µM. AlphaScreen His-mHTT/GST-CaM binding, luminescence;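 note: 0% = both proteins with DMSO and 100% = one protein alone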
The depositor's hits bear a star; . = not tested or not shown. Cut-off read from the data, not from the text of the source: active = inhibition above about 50%; inactive = the rest.

SMILES | Pf apPOL inh | mHTT CaM bind
CCc1ccc(CN2CCc3nc(N4CCN(CC)CC4)ncc3C2)cc1 | 0 | 34
COc1ccccc1C(=O)Nc1ccccn1 | 1 | -8
Cc1nc(Oc2ccc(Cl)cc2)c(C(N)=O)c(C)c1Cl | -1 | -9
COc1ccc(Cl)cc1Nc1nc(-c2ccccn2)cs1 | 0 | 56*
CCN1C(=O)Cc2cc(C(=O)N3CCN(c4ccccc4Cl)CC3)ccc21 | -6 | 27
OC(CN1CCNCC1)Cn1c2ccccc2c2cc(Br)ccc21 (stereo not drawn) | -2 | 51*
O=C(CSc1ncnc2c1cnn2-c1ccc(Cl)cc1)NCc1ccco1 | -1 | -10
O=C(NCC1CCCO1)c1ccn2c(-c3cccc(Cl)c3)nnc2c1 (stereo not drawn) | -3 | 3
COc1ccc(NC(=O)N2CCC3(CC2)Nc2cc(F)ccc2-n2cccc23)c(OC)c1 | -1 | 61*
Cc1ccnc2c([N+](=O)[O-])cccc12 | -2 | -4
CC(C)(C)c1cc(CCC(=O)NNC(=O)c2ccco2)cc(C(C)(C)C)c1O | 1 | 7
CCN(CCCNC(=O)CC(C(=O)N1CCc2ccccc21)n1ccnc1)c1cccc(C)c1 (stereo not drawn) | -10 | 74*
COc1ccc(C2/C=C\CN(Cc3ccccc3)[C@@H](C)C(=O)N2Cc2ccc(F)cc2)cc1 (stereo partly drawn) | 1 | 73*
COc1ccccc1-c1c(C(F)(F)F)oc2cc(OCC=C(C)C)ccc2c1=O | 1 | -8
COc1ccc(CCNC(=O)/C=C2\Sc3ccccc3NC2=O)cc1OC | -2 | 2
CCCCCCN1C[C@H](n2cc(COC(=O)c3ccccc3)nn2)[C@@H](O)C[C@@H]1c1ccc(Cl)cc1 | -2 | 32
O=c1cccnn1CCNS(=O)(=O)c1ccccc1C(F)(F)F | -5 | -8
Cc1ccnc(N2CCCC(C(=O)NCCCN3CCN(c4ccc(F)cc4)CC3)C2)n1 (stereo not drawn) | -1 | 12
Cc1nc(-c2ccc(F)cc2)sc1C(=O)N1CCC(CC(=O)N2CCCCCC2)CC1 | -3 | 13
Cc1cc(Cl)c(OCCCN2CCOCC2)c(Br)c1 | -5 | -3
COCCNC(=O)c1ccc(NC(=O)C2CCC2)cc1N1CCCCC1 | -3 | -2
CC(C)c1nc2c(NC(=O)CC3CCCC3)cccn2n1 | 6 | -4
COc1ccccc1NC1=CC(=NS(=O)(=O)c2ccc(F)cc2)c2ccccc2C1=O | 2 | 94*
CCCCC[C@@H](C)N1C[C@@H](COCc2ccccc2)Oc2cc(N3CC[C@@H](O)C3)ccc2S1(=O)=O | -2 | 99*
COc1cccc(CC(=O)Nc2nnc(C3CC(=O)N(c4ccccc4)C3)o2)c1 (stereo not drawn) | -3 | 87*
SMILES | Pf apPOL inh | mHTT CaM bind
COc1cccc(C2CC(c3cc(C)ccc3C)=NN2C(=O)CN2CCCCC2)c1 (stereo not drawn) | -7 | 67*
CCn1cnc2ccc(-c3noc(-c4ccc(C)cc4)n3)cc21 | 0 | 8
COc1cc(N2CN=c3s/c(=C\c4ccccc4)c(=O)n3C2)cc(OC)c1OC | -8 | 35
COc1ccc(N2CC(c3nnc(NC(=O)Cc4cccs4)o3)CC2=O)cc1 (stereo not drawn) | -6 | 65*
CCN(CC)CCC(c1ccc(N(C)C)cc1)c1c(O)cc(OC)cc1OC (stereo not drawn) | -6 | 70*
Clc1ccc(C2C=C(c3ccc(Br)cc3)Nc3ncnn32)cc1 (stereo not drawn) | -8 | -7
CCC(=O)Nc1c(-c2ccc(F)c(F)c2)n[nH]c1CC | -2 | 7
O=C(OCC1OC(O)C(O)(COC(=O)c2cc(O)c(O)c(O)c2)C1O)c1cc(O)c(O)c(O)c1 (stereo not drawn) | 64* | .
Cc1ccc(S(=O)(=O)N2CCCC(C)(C(=O)NCc3ccccc3)C2)cc1C (stereo not drawn) | -5 | 0
COc1ccc(CCCC(=O)Nc2ccc(Cl)cc2C)cc1 | 1 | -2
Cc1cc(OC(=O)C2CC2)cc2c1C(=O)C(=Cc1ccncc1)O2 | -8 | 18
CCn1ccc2c(cc(C(=O)Nc3ccc(Br)c(C)c3)n2C)c1=O | 4 | 42
Cc1cc(C)cc(C(=O)NC2CCc3[nH]c4ccc(Br)cc4c3C2)c1 (stereo not drawn) | -7 | 18
O=C(c1ccoc1)N1CCC(n2c(-c3ccco3)nc3cccnc32)C1 (stereo not drawn) | -4 | 3
CCNC(=O)N(C)CC(=O)N1N=C(c2ccccc2Cl)CC1c1ccccc1F (stereo not drawn) | 3 | 37
CN(C)C1=C(Nc2cccc(Cl)c2)C(=O)c2ccccc2C1=O | -4 | 57*
Cc1ccc2c(c1C)-n1cccc1C1(CCN(C(=O)Cc3ccccc3Cl)CC1)N2 | -9 | 56*
CCOc1ccccc1NC(=O)c1ccc(F)c(S(=O)(=O)N(CC)c2ccccc2)c1 | -6 | -3
